The results in this text go back to PMC4336329 (PLoS ONE, 2015).

SMILES strings stand for the structures. The campaign covered roughly 310,000 compounds. About 2,200 (0.71%) showed an effect of 50% or more. The effect is printed as a negative number. What follows is part of a selection rich in strong results, with near analogues and random picks from the rest.

The target in the test is human ether-à-go-go-related gene (hERG) potassium channel (human, UniProt Q12809). The test can be described thus: primary screen, population patch clamp on CHO cells stably expressing hERG; higher = less effect of the substance.
human ether-à-go-go-related gene (hERG) potassium channel, sequence (Q12809 whole entry, looked up): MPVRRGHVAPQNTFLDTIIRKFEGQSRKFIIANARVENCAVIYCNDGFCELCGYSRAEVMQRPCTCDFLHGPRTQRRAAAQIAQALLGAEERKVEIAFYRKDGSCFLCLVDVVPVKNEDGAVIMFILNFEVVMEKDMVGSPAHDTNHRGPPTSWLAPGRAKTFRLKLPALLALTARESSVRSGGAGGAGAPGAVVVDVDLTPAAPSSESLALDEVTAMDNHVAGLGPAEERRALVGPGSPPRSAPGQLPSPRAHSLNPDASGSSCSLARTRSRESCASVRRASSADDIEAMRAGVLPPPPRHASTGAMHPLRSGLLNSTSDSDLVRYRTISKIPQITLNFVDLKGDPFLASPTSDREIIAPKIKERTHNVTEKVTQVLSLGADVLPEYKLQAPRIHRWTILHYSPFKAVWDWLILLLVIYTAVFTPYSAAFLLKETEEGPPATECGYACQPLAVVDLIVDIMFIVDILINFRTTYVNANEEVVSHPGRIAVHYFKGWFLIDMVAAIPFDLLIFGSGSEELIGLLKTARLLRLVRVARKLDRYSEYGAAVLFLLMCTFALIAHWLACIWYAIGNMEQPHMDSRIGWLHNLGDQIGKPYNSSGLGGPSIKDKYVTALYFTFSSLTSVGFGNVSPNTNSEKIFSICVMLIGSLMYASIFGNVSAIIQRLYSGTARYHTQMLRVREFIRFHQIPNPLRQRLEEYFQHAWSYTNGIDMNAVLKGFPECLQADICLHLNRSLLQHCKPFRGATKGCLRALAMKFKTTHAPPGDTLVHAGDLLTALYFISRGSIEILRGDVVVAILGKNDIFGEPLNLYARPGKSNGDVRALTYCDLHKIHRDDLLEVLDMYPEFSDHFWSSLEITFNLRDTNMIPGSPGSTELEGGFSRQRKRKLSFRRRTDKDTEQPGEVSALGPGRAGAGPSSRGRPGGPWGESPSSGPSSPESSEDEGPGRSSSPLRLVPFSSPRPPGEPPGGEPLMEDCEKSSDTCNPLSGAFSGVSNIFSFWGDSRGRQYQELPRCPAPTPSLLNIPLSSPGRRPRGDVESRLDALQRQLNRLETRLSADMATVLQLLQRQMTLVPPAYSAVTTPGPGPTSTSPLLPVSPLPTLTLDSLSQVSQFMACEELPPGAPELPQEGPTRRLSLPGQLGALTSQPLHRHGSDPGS
On to `O=C(Nc1cc(SCC(O)CO)cc([N+](=O)[O-])c1)c1ccc(-n2cnnn2)cc1` (stereo not shown), for which the “hERG current change (%, negative = inhibition) at 1uM” value stood at 17.4%.

Consider `COc1ccccc1/C=C/CN1CCC(n2nccc2NC(=O)CCc2ccccc2)CC1`, for which the “hERG current change (%, negative = inhibition) at 1uM” value was found to be -24.8%.

Turning to `CCN(C(=O)/C=C/c1ccc(OC)cc1)C1CCS(=O)(=O)C1` (stereo not shown), the “hERG current change (%, negative = inhibition) at 1uM” value is reported as -3.05%.

`O=C(CCOc1ccccc1)Nc1ccnn1C1CCN(Cc2ccc(O)cc2)CC1`: the “hERG current change (%, negative = inhibition) at 1uM” value is reported as -3.76%.

Turning to `CC(C)(C)c1csc(NC(=O)c2c(F)c(F)c(F)c(F)c2F)n1`, the “hERG current change (%, negative = inhibition) at 1uM” value is reported as -2.19%.

In the case of `O=C(CCCN1C(=O)c2ccccc2C1=O)Nc1nncs1`, the “hERG current change (%, negative = inhibition) at 1uM” value is on record as 14.9%.

As for `CCCc1cc(=O)oc2cc(C)cc(OCC(=O)NCCCn3ccnc3)c12`, the “hERG current change (%, negative = inhibition) at 1uM” value was -66.7%.

For `CCCN(CCC)CC(O)COc1ccc([N+](=O)[O-])cc1` (stereo not shown), the “hERG current change (%, negative = inhibition) at 1uM” value is reported as -81.4%.

On to `c1ccc(-c2cnnc(-c3ccccn3)n2)cc1`, for which the “hERG current change (%, negative = inhibition) at 1uM” value is 4.98%.

For `O=C(NC1CC2CCC(C1)N2Cc1ccccc1)c1cccc(F)c1` (stereo not shown), the “hERG current change (%, negative = inhibition) at 1uM” value is listed as -17.5%.

With `CCOC(=O)N1CCN(C(=O)c2ccc([N+](=O)[O-])cc2Cl)CC1`, the “hERG current change (%, negative = inhibition) at 1uM” value is given as 6.8%.

Take `Cc1cc(N2CCOCC2)n2nc(C)c(-c3ccc(Cl)cc3)c2n1`: the “hERG current change (%, negative = inhibition) at 1uM” value is 7.28%.

Turning to `O=C(Cn1nc(-c2ccccc2)c2ccccc2c1=O)Nc1ccc2c(c1)nc1n2CCOC1`, the “hERG current change (%, negative = inhibition) at 1uM” value is listed as 13.3%.

Take `O=[N+]([O-])c1ccc(CS(=O)(=O)N2CCN(c3ccccc3)CC2)cc1`: the “hERG current change (%, negative = inhibition) at 1uM” value is given as -3.45%.

As to `Cc1ccc(C(=O)NCCCN2CCN(CCCNC(=O)c3ccc(C)cc3)CC2)cc1`, the “hERG current change (%, negative = inhibition) at 1uM” value is on record as -36.5%.

Turning to `COc1cc2ncc(C(=O)c3ccccc3)c(N3CCN(Cc4ccccc4)CC3)c2cc1OC`, the “hERG current change (%, negative = inhibition) at 1uM” value is reported as 8.52%.

As to `COc1ccc(C(=O)c2coc3ccc(O)c(CN(C)C)c23)cc1`, the “hERG current change (%, negative = inhibition) at 1uM” value was -29.3%.

With `O=C(Nc1ccc(Cl)cc1)c1cc(S(=O)(=O)N2CCOCC2)cs1`, the “hERG current change (%, negative = inhibition) at 1uM” value is recorded as -7.43%.

Consider `O=C(N/C(=C/c1cccs1)C(=O)N1CCOCC1)c1ccco1`, for which the “hERG current change (%, negative = inhibition) at 1uM” value is on record as 9.85%.

As for `O=C(CNS(=O)(=O)c1cccc(C(F)(F)F)c1)Nc1ccccc1F`, the “hERG current change (%, negative = inhibition) at 1uM” value was -2.49%.

In the case of `COc1cccc(NC(=O)CN2CCN(S(=O)(=O)c3ccc(F)cc3)CC2)c1`, the “hERG current change (%, negative = inhibition) at 1uM” value was found to be 4.16%.

`CCCCn1c2c(c(=N)c3ccccc31)CCC2.I`: the “hERG current change (%, negative = inhibition) at 1uM” value is -16.6%.

Regarding `CC(=O)Nc1ccc(OS(=O)(=O)c2ccc(Cl)cc2)cc1`, the “hERG current change (%, negative = inhibition) at 1uM” value was -1.62%.

Consider `O=C(Nc1ccon1)C1CCN(S(=O)(=O)c2cccs2)CC1`, for which the “hERG current change (%, negative = inhibition) at 1uM” value is on record as -4.01%.

Consider `CC1CCCC(N2CCN(C(=O)c3ccc([N+](=O)[O-])cc3)CC2)C1.O=C(O)C(=O)O` (stereo not shown), for which the “hERG current change (%, negative = inhibition) at 1uM” value was -67.3%.

Regarding `Cl.c1ccc(CNc2nc(N3CCN(Cc4ccccc4)CC3)nc3ccccc23)cc1`, the “hERG current change (%, negative = inhibition) at 1uM” value is 10.4%.

`CCN(CC1CCCN(CCc2cccc(OC)c2)C1)C(=O)c1ccc(COC)o1` (stereo not shown): the “hERG current change (%, negative = inhibition) at 1uM” value is -51.1%.

In the case of `COc1ccc2c(c1)CCc1c(C(=O)N3CCCCCC3)noc1-2`, the “hERG current change (%, negative = inhibition) at 1uM” value was found to be -1.37%.

Take `CSc1nc2nc3c(c(=O)n2[nH]1)CCC3`: the “hERG current change (%, negative = inhibition) at 1uM” value is 1.88%.

With `CC(/C=C/c1ccc(N(C)C)cc1)=N\N=C(/N)SC1CC(=O)N(c2ccc(C(=O)O)cc2)C1=O` (stereo not shown), the “hERG current change (%, negative = inhibition) at 1uM” value amounted to 3.7%.

As for `O=C(c1ccco1)N1CCN(C(=O)C2CC(c3ccc(F)cc3)=NO2)CC1` (stereo not shown), the “hERG current change (%, negative = inhibition) at 1uM” value was -59.7%.

`Nc1nc(Br)c2ccccc2c1-c1ccccc1`: the “hERG current change (%, negative = inhibition) at 1uM” value came out at 9.58%.

For the molecule `CCCN1CCC(=O)N([C@H](COc2ccccc2)c2ccccc2)CC1`, the “hERG current change (%, negative = inhibition) at 1uM” value is given as -76.5%.

For `Cc1ccccc1NCc1ccc(O)c2ncccc12`, the “hERG current change (%, negative = inhibition) at 1uM” value is listed as 8.46%.

In the case of `c1ccc2c(c1)CCCn1nnnc1-2`, the “hERG current change (%, negative = inhibition) at 1uM” value is listed as 6.71%.

As for `CC(C)OCCCn1c(=NC(=O)c2cccs2)c(C#N)cc2c(=O)n3ccccc3nc21`, the “hERG current change (%, negative = inhibition) at 1uM” value was -67.1%.

Turning to `COc1ccc(CCn2c(=N)c(C(=O)NC3CCCCC3)cc3c(=O)n4ccccc4nc32)cc1`, the “hERG current change (%, negative = inhibition) at 1uM” value was -84.1%.

With `COc1cc2c(cc1OC)C(=S)NC(C)(C)C2`, the “hERG current change (%, negative = inhibition) at 1uM” value turned out to be 14.8%.

On to `CN1N=C(C(=O)NC2CCCc3c2cnn3-c2ccc(F)cc2F)CCC1=O` (stereo not shown), for which the “hERG current change (%, negative = inhibition) at 1uM” value was 6.91%.

For `O=S(=O)(c1cccc(Br)c1)N1CCN(c2ccnc3cc(Cl)ccc23)CC1`, the “hERG current change (%, negative = inhibition) at 1uM” value is 10.2%.

With `CCN(CC)CCOC(=O)C(Cc1cccc2ccccc12)CC1CCCO1.O=C(O)C(=O)O` (stereo not shown), the “hERG current change (%, negative = inhibition) at 1uM” value was -20.2%.

As to `CCOc1ccc(C(=O)N2CCN(c3ccccc3)CC2)cc1`, the “hERG current change (%, negative = inhibition) at 1uM” value stood at -0.559%.

With `CCOC(=O)N1CCC(NC(=O)C2CCCN(Cc3nc(-c4ccc(CC)cc4)oc3C)C2)CC1` (stereo not shown), the “hERG current change (%, negative = inhibition) at 1uM” value is -39.3%.

As to `COc1ccccc1-n1c(/C=C/c2ccc(O)cc2)nc2ccccc2c1=O`, the “hERG current change (%, negative = inhibition) at 1uM” value is listed as 13%.

`CC(C)c1nc2sc3c(c2c(=O)o1)CCCC3`: the “hERG current change (%, negative = inhibition) at 1uM” value is reported as 9.49%.

Consider `CN1CCN(C(=O)/C(=C/c2ccc(F)cc2)c2ccsc2)CC1.Cl`, for which the “hERG current change (%, negative = inhibition) at 1uM” value is on record as -52.8%.
